# Screening data as filed in PubChem.
# Only some compounds are listed: those with a hit (about 4% of all), similar ones and a draw of the others.
# Mtb FBA inh: inhibits M. tuberculosis FBA enzyme. inhibition, % at 1 µM. purified M. tuberculosis FBA, fluorescence read-out. P9WQA3. hit rate 2.3% among 360,000; in the data active = inhibition above about 27%
# Target sequence (P9WQA3 whole entry, looked up): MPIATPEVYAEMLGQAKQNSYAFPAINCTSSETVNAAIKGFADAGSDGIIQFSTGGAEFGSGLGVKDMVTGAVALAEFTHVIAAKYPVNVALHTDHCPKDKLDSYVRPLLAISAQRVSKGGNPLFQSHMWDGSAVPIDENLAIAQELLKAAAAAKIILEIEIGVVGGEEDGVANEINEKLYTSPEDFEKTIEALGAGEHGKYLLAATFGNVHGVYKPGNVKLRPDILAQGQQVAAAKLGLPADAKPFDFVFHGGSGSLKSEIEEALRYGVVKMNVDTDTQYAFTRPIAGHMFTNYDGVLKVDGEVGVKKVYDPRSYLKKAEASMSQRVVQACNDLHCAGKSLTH
# CCHFV vOTU inh: blocks the CCHF virus ovarian tumor domain protease. hit rate 0.55% among 370,000. inhibition, % at 11.5 µM. CCHFV vOTU protease, Pep-AMC fluorescence
# MazF activator: MazEF (E. coli) toxin RNase activation | P0AE70 | FAM/BHQ RNA-DNA oligo cleavage fluorescence, 5 h | activation, % at 20 µM | hit rate 0.32% among 350,000 | AID 504720; in the data active = activation above about 50%
# Target sequence (P0AE70 whole entry, looked up): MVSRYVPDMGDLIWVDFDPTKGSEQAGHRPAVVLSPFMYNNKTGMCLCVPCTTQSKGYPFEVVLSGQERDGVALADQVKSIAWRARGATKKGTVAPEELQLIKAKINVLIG
# Mtb bLac sens: beta-lactam sensitization of Mtb H37Rv. M. tuberculosis H37Rv growth with meropenem, percent inhibition. inhibition, % at 25 µM. hit rate 0.27% among 330,000; call rule not given here;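 also: growth measured after seven days incubation then overnight dye step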
# GDH-TPI counter-1: counter-screen for M. tuberculosis FBA inhibitors: GDH-TPI coupled enzymes; GDH-TPI coupled enzyme counterscreen, NADH absorbance; inhibition, % at 4.8 µM; hit rate 1.2% among 360,000; AID 588335
# Mtb FBA inh conf: confirmation of M. tuberculosis fructose-bisphosphate aldolase inhibitors; hit rate 78% among 5,600; purified M. tuberculosis FBA, fluorescence read-out; shares compounds with Mtb FBA inh; inhibition, % at 1 µM; in the data active = inhibition above about 27%
# GDH-TPI counter-2: counter-screen for M. tuberculosis FBA inhibitors: GDH-TPI coupled enzyme inhibition; shares compounds with Mtb FBA inh; GDH-TPI coupled enzyme counterscreen, fluorescence; inhibition, % at 1 µM; hit rate 81% among 5,600; AID 652141; in the data active = inhibition above about 10%
# A number is an active result; – = inactive; · = no result shown; + = active, no number. Rule as the data show it, unless noted: active = inhibition above about 30%; inactive = the rest.
SMILES,Mtb FBA inh,CCHFV vOTU inh,MazF activator,Mtb bLac sens,GDH-TPI counter-1,Mtb FBA inh conf,GDH-TPI counter-2
COC(=O)C1C(O)=C(C=Nc2cccc3ccccc23)C(=O)CC1(C)C (stereo not given),32,–,–,–,–,131,93
CCCc1cc(=O)oc2cc(C)cc(OC(C)C(=O)NCCN3CCOCC3)c12 (stereo not given),61,–,–,–,–,54,43
CCOC(=O)c1cnc2c(-c3ccc(Cl)cc3)cnn2c1C,–,–,–,–,–,·,·
COc1ccc2cc(C(=O)C3CCCN(Cc4cccc(C)n4)C3)ccc2c1 (stereo not given),29.4,–,–,–,–,46.9,40.1
CCC(=O)Nc1cccc(-c2cn3ccccc3n2)c1,–,–,–,–,–,·,·
CCOC(=O)C1=C(CSc2nc(-c3ccccc3)ccc2C#N)OC(N)=C(C#N)C1c1ccc(OC)cc1 (stereo not given),74,–,–,–,–,112,93
COCC(=O)Nc1ccc2c(c1)C(=O)N(C)[C@@H]1CC[C@@H](CC(=O)OC)O[C@H]1CO2,·,–,·,·,·,·,·
COc1ccc(/C=N/c2oc(-c3ccccc3)cc2C#N)cc1OC,48.4,–,–,–,–,28.1,24.6
O=C(C[C@H]1C/C=C\C[C@@H](Cc2ccc(F)cc2)C(=O)O[C@H](c2ccccc2)CNC1=O)N[C@@H](CO)Cc1ccccc1,–,–,–,–,–,·,·
c1ccc(-c2cnc(-c3cccnc3)o2)cc1,93,–,–,–,–,192,155
CC(=O)Nc1cc(-c2ccc(C(=O)N3CCOCC3)cc2)cn2c(-c3ccc(S(C)(=O)=O)cc3)cnc12,27.7,–,·,·,–,+,+
O=C1/C(=C/c2cccc(O)c2)SC(=S)N1CC1CCCO1 (stereo not given),–,–,–,–,–,·,·
COc1ccc(CN2C(=O)c3ccnn3CC2(C)c2nnnn2-c2c(C)cccc2C)cc1 (stereo not given),·,–,·,·,·,·,·
CC(CCN1CCC(C(O)(c2ccccc2)c2ccccc2)CC1)Oc1cccc(C(F)(F)F)c1 (stereo not given),·,–,·,·,·,·,·
COc1ccccc1NC(=O)OC1CC2CC1[C@H]1CCCCN1[C@H]2Cc1ccccc1 (stereo not given in full),·,–,·,·,·,·,·
O=C1CC(C(=O)Nc2ccc(O)c(C(=O)O)c2)C(c2ccccc2)O1 (stereo not given),58.9,–,–,–,–,143.4,165.3
CCN(CC)S(=O)(=O)c1ccc(N/N=C(\C)c2ccncc2)c([N+](=O)[O-])c1,–,–,–,–,–,·,·
COC(=O)c1cnn2c(C)c(Cc3cccc(F)c3)c(C)nc12,43,–,–,–,–,–,–
CCCCCCC(=O)NC1CCCCN(Cc2ccc(C)cc2)C1=O (stereo not given),·,–,·,·,·,·,·
CNC(=O)c1cc2cc(OC)ccc2oc1=O,59,·,–,–,–,–,–
COc1ccc(-c2oc3ccccc3c2C(=O)OCc2ccc(O)cc2)cc1,74,–,–,–,–,60,64
COc1cc(C(=O)NCCCNc2nc3cc(C)cc(C)c3cc2C#N)cc(OC)c1OC,32.0,–,–,–,–,84.9,54.9
Cc1nn(-c2ccccc2)c2sc(C(=O)NCCN3CCOCC3)cc12,33.0,–,–,–,–,92.5,82.7
COc1ccc(/C=N\NC(=O)c2ccc(F)cc2)cc1COc1ccccc1C(N)=O,–,–,–,–,–,·,·
O=C1N=C(N2CCN(c3ccccc3)CC2)S/C1=C/c1cccs1,34,–,–,–,–,–,–
SMILES,Mtb FBA inh,CCHFV vOTU inh,MazF activator,Mtb bLac sens,GDH-TPI counter-1,Mtb FBA inh conf,GDH-TPI counter-2
CCCCN1CCN(C(=O)c2cn(C(C)c3ccccc3)nn2)CC1 (stereo not given),·,–,·,·,·,·,·
O=C(Nc1ccccc1)n1cc(-c2ccccn2)c(N2CCOCC2)n1,–,–,–,–,–,·,·
CC1(C)CC(=O)N(CC(=O)N2CCN(Cc3ccc4c(c3)OCO4)CC2)c2ccccc2S1(=O)=O,·,–,·,·,·,·,·
CC(=O)N=Cc1c(C)c(C#N)c(=O)n(C)c1O,–,–,–,–,–,·,·
CCOC(=O)c1csc(NC(=O)C2CCCN(S(=O)(=O)c3cccs3)C2)n1 (stereo not given),·,–,·,·,·,·,·
COc1cccc2c1cc1c(=O)n(CC(=O)N3CCN(c4cccc(C)c4C)CC3)nc(C)n12,–,–,–,·,–,·,·
O=C1c2cccc3cccc(c23)C(=O)N1Cc1ccccn1,31.8,–,–,·,–,61.2,37.4
Cc1cc(N(C)Cc2ccccc2)nc(-c2ccccc2)n1,–,–,–,–,–,·,·
CCN(CC)CCCN(Cc1cc2cc3c(cc2[nH]c1=O)OCO3)C(=S)NCCCOC,40.5,–,–,–,34.1,+,173.2
Cc1cc(=O)oc2cc(NC(=O)C(C)Oc3ccc(F)cc3)ccc12 (stereo not given),32.9,–,–,–,–,177.2,143.7
O=c1oc2ccc3ccccc3c2cc1-c1nnc(-c2ccccc2)o1,50.9,–,–,–,–,39.3,32.3
CCC(=O)NC(=S)Nc1ccc(NC(=O)COc2ccc(Cl)c(C)c2)cc1,–,–,–,–,–,·,·
C#CCN1C(=O)C2(C(C#N)=C(N)OC(C)=C2C(=O)OCc2ccccc2)c2ccccc21 (stereo not given),–,–,–,–,–,·,·
Cc1ccc(-n2c(SCC(=O)NN=Cc3ccc(-c4ccccc4)cc3)nnc2-c2ccccc2)cc1,·,–,·,·,·,·,·
CC[C@]12c3[nH]c4cc(-c5ccco5)ccc4c3CCN1C(=O)[C@@H](CC(=O)NC(C)(C)C)C[C@@H]2C(=O)N1CCN(C(=O)C2CC2)CC1,27.4,–,–,·,–,62.5,52.2
COC(=O)[C@]12C[C@H](CC(=O)N3CCSCC3)C(=O)N(Cc3ccco3)C1=C[C@H](C(C)C)O[C@@H]2C1CC1,·,–,·,·,·,·,·
C#CCN1C(C(=O)OC)CN(CCCCCC)CCS1(=O)=O (stereo not given),·,–,·,·,·,·,·
COCCNC(=O)C(C#N)c1nc2ccccc2nc1N1CCCCCC1 (stereo not given),37,–,–,–,–,–,–
Cc1ccc(CN2CCSc3ccc(C(=O)NCC4CCCO4)cc32)cc1 (stereo not given),58,·,–,–,–,47,23
COc1ccc(-c2cc(-c3ccc(Cl)cc3)c(C#N)c(SCC(=O)O)n2)cc1,47,–,–,–,–,53,37
N#Cc1ccc(CNc2cnccn2)cc1,69,–,–,–,–,–,–
c1ccc(Nc2ccc(-n3ccnc3)nn2)cc1,69.0,–,–,–,–,126.9,139.8
CC(=O)N1CCN=C1SCc1cccc(F)c1,–,–,–,–,–,·,·
C=CCn1cc(/C=N\NC(=O)c2cc3c(ccc4ccccc43)o2)c2ccccc21,–,–,–,–,–,·,·
C=CCNc1nc(NCc2ccccc2)c(C#N)c2c1CN(C)CC2,71.4,–,–,–,–,58.5,51.8
C=CCN1[C@@H](C)[C@H](c2ccccc2)Oc2cccc(NCCc3ccccc3)c2S1(=O)=O,·,–,·,·,·,·,·
CC(CO)(CO)NC(=O)c1ccc(C#Cc2cccc(F)c2)cn1,·,–,·,·,·,·,·
